Bioassay records deposited in PubChem BioAssay by National Center for Advancing Translational Sciences (NCATS).
Hits are enriched below; roughly 2.4% of the tested compounds scored in any of these assays.
POLI inh: DNA polymerase iota (human) inhibition; Q9UNA4; Pol iota fluorescent replication assay, 10 min; Potency, µM (doses to about 115 µM), for inactives: top-dose activity, negative = inhibition, most hits filed as inhibitors; 390,000 compounds, 1% hits; AID 588590
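Pol iota at 10 nM preincubated 15 min with compounds at room temperature; reaction started with fluorescent substrate, 50 nM final. Fluorescence read kinetically at 0 and 10 min; buffer-only wells as negative control.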
POLH inh: DNA polymerase eta (human) inhibition; Potency, µM (highest dose often 114 µM), inactives show at the top dose activity change, negative = inhibition, usual class: inhibitors; recombinant Pol eta, fluorescent DNA replication assay; Q9Y253; 390,000 compounds, 1.2% hits; AID 588591; also: % is scaled to controls: 0 for no effect and ±100 for the full control effect
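Pol eta at 10 nM preincubated with compounds 15 min at room temperature; reaction started with fluorescent substrate (50 nM final) and read kinetically at 0 and 10 min.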
POLK inh: inhibitors of human DNA polymerase kappa; Potency, µM (top dose mostly 107 µM), inactives show top-dose activity, negative = inhibition, hits mostly inhibitors; purified Pol kappa, fluorescent DNA synthesis assay, 10 min; 400,000 compounds, 0.53% hits; AID 588579; also: % is scaled to controls: 0 for no effect and ±100 for the full control effect
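Enzyme at 10 nM met test compounds for 15 min at room temperature. Substrate addition (50 nM final) began the reaction, which was monitored by fluorescence at 0 and 10 min.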
L3MBTL1 block: L3MBTL1 (human) inhibition. Q9Y468. AlphaScreen L3MBTL1–H3K9me1 peptide binding. Potency, µM (titrated, usually from 57.1 µM), for the others: at the highest dose activity, negative = inhibition, actives largely listed as inhibitors. 230,000 compounds, 0.66% hits. AID 485360; also: % is scaled to controls: 0 for no effect and ±100 for the full control effect; nearly all actives have a fitted effect of over 60% in size
Target sequence (Q9Y468 whole entry, looked up): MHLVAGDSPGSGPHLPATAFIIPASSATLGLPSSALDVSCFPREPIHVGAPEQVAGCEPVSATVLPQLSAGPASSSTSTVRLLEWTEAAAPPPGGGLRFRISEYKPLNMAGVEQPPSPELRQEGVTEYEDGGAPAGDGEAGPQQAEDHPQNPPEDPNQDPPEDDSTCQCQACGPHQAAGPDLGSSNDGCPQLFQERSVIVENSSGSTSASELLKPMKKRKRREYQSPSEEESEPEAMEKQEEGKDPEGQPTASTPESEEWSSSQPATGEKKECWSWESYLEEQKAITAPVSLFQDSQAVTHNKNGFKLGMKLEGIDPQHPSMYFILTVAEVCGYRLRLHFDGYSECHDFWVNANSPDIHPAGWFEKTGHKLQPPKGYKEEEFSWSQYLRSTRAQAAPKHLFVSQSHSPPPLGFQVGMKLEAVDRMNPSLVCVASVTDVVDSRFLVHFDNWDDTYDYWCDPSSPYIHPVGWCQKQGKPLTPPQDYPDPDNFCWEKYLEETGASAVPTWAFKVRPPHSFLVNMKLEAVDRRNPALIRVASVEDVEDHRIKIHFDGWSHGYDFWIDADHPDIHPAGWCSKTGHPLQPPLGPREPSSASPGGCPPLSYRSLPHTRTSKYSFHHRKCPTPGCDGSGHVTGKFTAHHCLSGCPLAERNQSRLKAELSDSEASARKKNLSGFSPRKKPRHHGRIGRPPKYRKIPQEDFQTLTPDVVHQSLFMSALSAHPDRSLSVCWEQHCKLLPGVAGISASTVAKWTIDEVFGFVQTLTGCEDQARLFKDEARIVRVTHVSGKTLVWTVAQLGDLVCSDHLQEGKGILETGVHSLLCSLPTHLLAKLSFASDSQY
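L3MBTL1 50 nM + b-AHA-H3(1-15)K9me1 75 nM, 30 min RT; compound added, 30 min RT; streptavidin donor/Ni-chelate acceptor beads 10 ug/mL each final, 30 min RT dark; AlphaScreen read.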
Pol beta inh: blocks human DNA polymerase beta activity. Pol beta primer extension/strand displacement, fluorescence kinetic. Potency, µM (highest dose often 114 µM), for inactives: top-dose activity change, negative = inhibition, actives largely listed as inhibitors. 340,000 compounds, 1.3% hits; also: % is scaled to controls: 0 for no effect and ±100 for the full control effect
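Pol beta (10 nM) and compounds were preincubated 15 min at room temperature, then 50 nM substrate (final) started primer extension/strand displacement. Reads were taken at 0 and 10 min; concentration-response data were fitted to a four-parameter Hill equation.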
An asterisk follows results filed as active; ? = inconclusive; . = no result shown; ! = not confirmed by another sample; [ ] = dose if it differs, or a comment. Calls follow the shape of the dose curve; as a rule, active = well fitted curve in the direction sought with a large enough effect; inconclusive = small, poorly fitted or top-dose-only effect, or another doubt; inactive = no such curve, though single readings can be large; an effect the other way counts as inactive or inconclusive. Potency is read from the fitted curve at half-maximal effect.

SMILES	POLI inh	POLH inh	POLK inh	L3MBTL1 block	Pol beta inh
Nc1cccc(S(=O)(=O)N2CCOCC2)c1	48.6%	.	4.4%	.	.
CCC(C(=O)OCC(=O)c1ccc(OC)cc1OC)c1ccccc1 (configuration not stated)	?	31.6µM*	-40.9%	?	.
CCn1cc(C(=O)O)c(=O)c2cc(F)c(N3CCN(S(=O)(=O)c4ccc(NC(C)=O)cc4)CC3)cc21	-19.4%	?	-36.6%	-16.0%	20µM*
Cc1cc(C(=O)N/N=C/c2ccc(-c3ccc([N+](=O)[O-])cc3Cl)o2)n[nH]1	14.5%	?	-6.1%	.	?
COc1ccccc1C(=O)O/N=C(\N)c1ccccn1	35.6%	-14.3%	-13.1%	21.6%	3.2%
Cc1oc2c(c1C(=O)c1ccccc1)C(=O)C(=O)c1ccccc1-2	0.891µM*	20µM*	-9.7%	?	56.2µM*
Cc1[nH]n(-c2ccccc2)c(=O)c1C=Nc1ccc(S(=O)(=O)N=C(N)N)cc1	50.1µM*	?	5.7%	.	20.8%
Cc1[nH]n(-c2ncc(-c3ccccc3)s2)c(=O)c1C(c1ccc(Br)cc1)C(C#N)C#N (configuration not stated)	?	22.4µM*	?	-21.2%	44.7µM*
Cc1ccc(-c2csc3ncnc(Nc4ccc(C(=O)O)cc4)c23)cc1	-4.0%	79.4µM*!	-9.7%	.	?
CCOC(=O)c1c(NC(=O)CSc2nnc(-c3ccccc3C)n2C)sc(C(C)=O)c1C	15.4%	35.5µM*	?	.	18.2%
CC1(C)CC(=O)C(N=Nc2cc(Cl)c(Cl)c(Cl)c2)=C(O)C1	-1.6%	-10.5%	-3.5%	.	1.1%
CCN(c1ccc(OC)cc1)S(=O)(=O)c1nnc(NC(=O)COc2ccc(F)cc2)s1	?	?	?	.	-17.5%
COc1ccc(CN2CC[C@H]3C=CC[C@@H](C(=O)Nc4ccccc4)[C@H]3C2=O)cc1OC	?	.	-23.5%	.	.
O=C(Nc1ccc(S(=O)(=O)N2CCOCC2)cc1)c1ccc(=O)[nH]c1	?	-2.5%	-28.4%	-16.8%	12.6µM*
COC(=O)CCC(=O)OC1(C)C(=O)C2=CN(Cc3ccc4c(c3)OCO4)C(c3ccc(OC)cc3)=CC2=C(Br)C1=O (configuration not stated)	?	-10.7%	-21.7%	.	.
Cn1c(=O)oc2cc(S(=O)(=O)NC(Cc3ccccc3)C(=O)Nc3ccc(F)c(Cl)c3)ccc21 (configuration not stated)	?	-6.7%	-22.8%	.	36.6%
Cc1ccc(S(=O)(=O)NN2C(=O)/C(=C/c3cccs3)SC2=S)cc1	-9.6%	-3.1%	-12.1%	.	0.2%
O=C(c1cc(C2CC2)nn1-c1ccccc1)N1CCN(Cc2ccccc2)CC1	.	-1.5%	.	.	.
CCOC(=O)c1c(N)sc(N)c1C(=O)OCC	9.1%	-19.9%	-13.9%	-8.2%	0.0%
CN(C1=C(NC(=O)c2ccccc2)C(=O)c2ccccc2C1=O)C1CCS(=O)(=O)C1 (configuration not stated)	7.94µM*	79.4µM*	6.1%[60.1 µM]	-28.8%	?
CCCCNC(=O)c1cc2c(=O)n3cccc(C)c3nc2s1	24.8%	-1.6%	-2.1%	.	19.5%
COc1ccc(-c2csc(NC(=O)CSc3nc4ccccc4c(=O)[nH]3)n2)cc1	35.5µM*	?	?	.	-29.1%
C(=NN=C(NN=Cc1cccs1)NN=Cc1cccs1)c1cccs1	79.4µM*	-5.6%	-3.2%	.	.
CC(C)=C1C(=O)NN(c2ccc(F)c(Cl)c2)C1=O	?	-7.5%	25.1µM*	-18.0%	?
COc1cc(/C=C2\COC/C(=C\c3cc(OC)c(OC)c(OC)c3)C2=O)cc(OC)c1OC	11.2µM*	?	-20.6%	-15.1%	-2.3%
SMILES	POLI inh	POLH inh	POLK inh	L3MBTL1 block	Pol beta inh
O=C(CSc1n[nH]c(-c2ccccc2)n1)NCCCc1ccccc1	-4.9%	-21.8%	-10.5%[60.1 µM]	.	6.5%
CCC(C)NC(=O)Cn1c(=O)n(-c2cc(OC)cc(OC)c2)c(=O)c2ccccc21 (configuration not stated)	21.6%	-6.3%	15.7%	.	-8.5%
Cc1ccccc1NC(=O)Cn1c(=O)n(CCC(=O)NCc2ccc3c(c2)OCO3)c(=O)c2sccc21	6.4%	-15.8%	-16.9%	.	50.1µM*
Clc1ccccc1COc1ccc(/C=N/n2cnnc2)cc1	9.9%	-0.7%	-24.2%	6.3%	31.6µM*
O=c1c(O)c(-c2ccc(O)c(O)c2)oc2c(OC3OC(CO)C(O)C(O)C3O)c(O)cc(O)c12 (configuration not stated)	.	.	3.16µM*	.	.
O=C(O)CCn1cc(/C=C\C(=O)c2ccc(Cl)cc2)c(-c2cccc(Br)c2)n1	?	?	-1.3%	1.6%	?
Cc1cccn2c(=O)c3cc(C(=O)NCCc4ccccc4)sc3nc12	?	?	-23.9%	.	14.1µM*
CC1=C(C(=O)OC(C)C)C(c2ccc(C)o2)NC(=O)N1 (configuration not stated)	6.6%	3.0%	-16.1%	-13.4%	-23.7%
O=C(COC(=O)c1cc(S(=O)(=O)N2CCc3ccccc3C2)ccc1Cl)NCc1ccco1	?	20µM*	?	.	39.8µM*
C#CCOCCOCCOCCNc1nc(N2CCN(C(=O)[C@H](Cc3ccc(O)cc3)n3cc([C@@H](N)CC(C)C)nn3)CC2)nc(N2CCN(C(=O)[C@H](Cc3cc4ccccc4[nH]3)n3cc([C@@H](N)CC(C)C)nn3)CC2)n1	?	-19.5%	-4.1%	-13.6%	35.5µM*
CC(C)Sc1nc2sc3c(c2c(=O)n1Cc1ccccc1)CCCC3	?	11.2%	3.8%	.	15.4%
O=C(O)C1CCN(C(=O)Cc2ccccc2)CC1	113.0%	0.8%	-1.3%	43.5%	-3.2%
Cc1cccc(C(=O)OCC(=O)Nc2nccs2)c1	8.0%	-16.8%	-6.8%	-2.5%	14.7%
CCCCOC(=O)CSC1=C(C#N)C(c2ccccc2OCC)C(C#N)C(=O)N1 (configuration not stated)	79.4µM*	-15.2%	-37.9%	-4.7%	11.7%
C[C@H](C(=O)O)c1cccc(C(=O)c2ccccc2)c1	14.6%	-18.0%	11.2µM*!	1.9%	.
COC(=O)c1nn(-c2ccc3c(c2)OCO3)cc1O	-2.4%	-11.7%	-9.3%	4.6%	31.9%
Cc1cccc(-c2nn3c(=O)cc(CN4CCN(C(=O)c5ccccc5Br)CC4)nc3s2)c1	-9.6%	-3.6%	-2.8%[60.1 µM]	.	-11.8%
O=C1c2ccc(O)c(O)c2C(=O)c2c(O)ccc(O)c21	.	.	2.82µM*	.	.
COc1ccc(C(=O)Nc2c(N)nc(SCC(=O)Nc3ccc(NC(C)=O)cc3)[nH]c2=O)cc1OC	79.4µM*	?	?	.	?
CCC(=O)Nc1ccc(NC(=S)NC(=O)/C=C/c2ccco2)cc1	?	?	-24.1%	7.2%[2.29 µM]	-27.4%
Cc1ccc(-n2c(SCC(=O)NCc3ccco3)nc3nc4c(cc3c2=O)COC(C)(C)C4)cc1	?	?	-7.0%	-13.9%	79.4µM*
